According to PubChem BioAssay:
Records with an inconclusive call do not appear. Calls of active or inactive are those of the source. Unless noted, the limit is not given here; nearly all actives have IC50 up to about 30 µM.

assay: SU-DIPG-VI glioma cell viability, MIPE4.0 library, CellTiter-Glo luminescence, qHTS (AID 1347066; cut-off not given, nearly all actives have AC50 up to about 30 µM;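 also: cells exposed to compound for 48 hours before readout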); details: CellTiter-Glo ATP luminescence

SMILES	outcome	AC50
O=C(/C=C/c1c(C(=O)O)[nH]c2cc(Cl)cc(Cl)c12)Nc1ccccc1	inactive	–
N#C/C(=C(/N)Sc1ccc(N)cc1)c1ccccc1C(F)(F)F	inactive	–
FC(F)(F)c1ccc(/C=C/c2nc(COc3ccc(CCCCn4ccnn4)cc3)co2)cc1	inactive	–
C=CCc1cccc(/C=N/NC(=O)CN2CCN(Cc3ccccc3)CC2)c1O	–	16.6 µM (active)
C[C@@H](N)C1CCC(C(=O)Nc2ccncc2)CC1 (stereo partly specified)	inactive	–
Cc1cccc(C#Cc2ccccc2)n1	inactive	–
Nc1nccc(-c2ccc3noc(-c4ccc(Cl)cc4)c3c2)n1	inactive	–
NC(=O)c1ccc(-c2nc(-c3ccc4c(c3)OCCO4)c(-c3ccccn3)[nH]2)cc1	inactive	–
COc1ccc(Nc2nccc(NCCO)n2)cc1	inactive	–
CC(C)(C)/[N+]([O-])=C/c1ccc(S(=O)(=O)O)cc1S(=O)(=O)O	inactive	–
CC(C)C[C@@H](C(=O)N[C@H](C(=O)OC1CCCC1)c1ccccc1)[C@H](O)C(=O)NO	–	23.5 µM (active)
Clc1ccc(-c2nc3sccn3c2/C=N/OCc2ccc(Cl)c(Cl)c2)cc1	inactive	–
Oc1ccc(-c2nc(-c3ccc(F)cc3)c(-c3ccncc3)[nH]2)cc1	inactive	–
O=C(c1ccc(Nc2nccc(-c3cc4ccccc4s3)n2)cc1)N1CCC(N2CCCC2)CC1	–	18.7 µM (active)
CC(C)(Sc1ccc(CCN(CCCCC2CCCCC2)C(=O)NC2CCCCC2)cc1)C(=O)O	inactive	–
O=C1c2ccccc2-c2n[nH]c3cccc1c23	inactive	–

assay: JHH-DIPG-1 glioma cell viability, MIPE5.0 library, CellTiter-Glo luminescence, qHTS (AID 1347067; cut-off not given, nearly all actives have AC50 up to about 26 µM;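 also: cells exposed to compound for 48 hours before readout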); details: JHH-DIPG-1 glioma viability, CellTiter-Glo ATP luminescence

SMILES	AC50	outcome
C[C@H](NC(=O)c1sccc1OCc1ccc(Cl)cc1)c1ccccc1	18.6 µM (active)	–
CNC(=O)[C@H]1O[C@@H](n2cnc3c(NCc4cccc(I)c4)nc(Cl)nc32)[C@H](O)[C@@H]1O	23.5 µM (active)	–
Oc1cc(O)cc(/C=C/c2ccc(O)c(O)c2)c1	16.6 µM (active)	–
CN(CCOc1ccc(-c2ccc3c(c2)OCO3)cc1C(C)(C)C)CC(=O)O	23.5 µM (active)	–
C[C@@H](N)C1CCC(C(=O)Nc2ccncc2)CC1 (stereo partly specified)	–	inactive
Nc1ncnc2c1ncn2[C@@H]1O[C@H](CO)C[C@H]1O	–	inactive
NC(=O)c1ccc(-c2nc(-c3ccc4c(c3)OCCO4)c(-c3ccccn3)[nH]2)cc1	20.9 µM (active)	–
CC(C)N(CCC(=O)c1ccc2ccccc2c1)Cc1ccccc1	4.17 µM (active)	–
COc1ccc(Nc2nccc(NCCO)n2)cc1	–	inactive
COc1cc2c(cc1O)CC[C@@H]1[C@@H]2CC[C@]2(C)[C@@H](O)CC[C@@H]12	3.72 µM (active)	–
Cc1ccccc1C(=O)c1ccc(Nc2ccc(Br)cc2N)cc1Cl	23.5 µM (active)	–
CCOC(=O)C(C)Oc1cccc2c(=O)n(CC(=O)Nc3ccc4c(c3)OCCO4)ccc12 (stereo unspecified)	–	inactive
CC(C)C[C@@H](C(=O)N[C@H](C(=O)OC1CCCC1)c1ccccc1)[C@H](O)C(=O)NO	–	inactive
Clc1ccc(-c2nc3sccn3c2/C=N/OCc2ccc(Cl)c(Cl)c2)cc1	–	inactive
O=S(=O)(NCCNC/C=C/c1ccc(Br)cc1)c1cccc2cnccc12	16.6 µM (active)	–
CCCC[C@@H](C=O)NC(=O)[C@H](CC(C)C)NC(=O)OCc1ccccc1	–	inactive
O=C(c1ccc(Nc2nccc(-c3cc4ccccc4s3)n2)cc1)N1CCC(N2CCCC2)CC1	9.34 µM (active)	–
C[C@H](NC(=O)Cc1cc(F)cc(F)c1)C(=O)N[C@H](C(=O)OC(C)(C)C)c1ccccc1	–	inactive

assay: SU-DIPG-XXV glioma cell viability, MIPE5.0 library, qHTS (AID 1347068); details: not given;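 as to IC50: cells exposed to compound for 48 hours before viability readout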

SMILES	outcome	IC50
C[C@H](NC(=O)c1sccc1OCc1ccc(Cl)cc1)c1ccccc1	inactive	–
CNC(=O)[C@H]1O[C@@H](n2cnc3c(NCc4cccc(I)c4)nc(Cl)nc32)[C@H](O)[C@@H]1O	inactive	–
COc1cc(SC)ccc1C(=O)N1CCC(Cc2ccccc2)CC1	inactive	–
N#C/C(=C(/N)Sc1ccc(N)cc1)c1ccccc1C(F)(F)F	inactive	–
Oc1cc(O)cc(/C=C/c2ccc(O)c(O)c2)c1	inactive	–
CN(CCOc1ccc(-c2ccc3c(c2)OCO3)cc1C(C)(C)C)CC(=O)O	inactive	–
C[C@@H](N)C1CCC(C(=O)Nc2ccncc2)CC1 (stereo partly specified)	inactive	–
Nc1ncnc2c1ncn2[C@@H]1O[C@H](CO)C[C@H]1O	inactive	–
NC(=O)c1ccc(-c2nc(-c3ccc4c(c3)OCCO4)c(-c3ccccn3)[nH]2)cc1	inactive	–
COc1ccc(Nc2nccc(NCCO)n2)cc1	inactive	–
Cc1ccccc1C(=O)c1ccc(Nc2ccc(Br)cc2N)cc1Cl	–	23.5 µM (active)
N#C/C(=C\c1ccc(O)c(O)c1)C(=O)NCc1ccccc1	inactive	–
CCOC(=O)C(C)Oc1cccc2c(=O)n(CC(=O)Nc3ccc4c(c3)OCCO4)ccc12 (stereo unspecified)	inactive	–
O=c1ncccn1[C@@H]1O[C@H](CO)[C@@H](O)[C@H]1O	inactive	–
Clc1ccc(-c2nc3sccn3c2/C=N/OCc2ccc(Cl)c(Cl)c2)cc1	inactive	–
O=c1cc(N2CCOCC2)oc2c(-c3ccccc3)cccc12	inactive	–
O=S(=O)(NCCNC/C=C/c1ccc(Br)cc1)c1cccc2cnccc12	inactive	–
CCCC[C@@H](C=O)NC(=O)[C@H](CC(C)C)NC(=O)OCc1ccccc1	–	16.6 µM (active)
Oc1ccc(-c2nc(-c3ccc(F)cc3)c(-c3ccncc3)[nH]2)cc1	inactive	–
O=C(c1ccc(Nc2nccc(-c3cc4ccccc4s3)n2)cc1)N1CCC(N2CCCC2)CC1	–	9.34 µM (active)
CC(C)(Sc1ccc(CCN(CCCCC2CCCCC2)C(=O)NC2CCCCC2)cc1)C(=O)O	inactive	–
Cc1ccc(NC(=O)c2cccc(N(C)C)c2)cc1NC(=O)c1ccc(O)cc1	inactive	–
